Compound activity deposited in PubChem by National Center for Advancing Translational Sciences (NCATS).
Sampled rows, rich in hits. Any-hit rate of the full collection: about 9.5%.
Tau FP inhib – tau fibrillization inhibition (FP) | K18 P301L tau heparin fibrillization, Alexa594 FP, 6 h | Potency, µM (doses to about 57.7 µM), inactives show at the highest dose activity, negative = inhibition, usual class: inhibitors | 280,000 tested, 0.39% active | AID 1468; further: nearly all actives have a fitted effect of over 55% in size
Target sequence (P10636 561-689 P618L limits assumed): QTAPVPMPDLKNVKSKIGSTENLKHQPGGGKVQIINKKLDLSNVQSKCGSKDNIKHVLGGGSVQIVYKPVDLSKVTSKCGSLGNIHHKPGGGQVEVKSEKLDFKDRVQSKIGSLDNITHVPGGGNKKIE
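Recombinant K18 P301L […], labeled with Alexa 594 at 0.24 uM over 15 uM unlabeled; heparin inducer 20 uM final; 37 C, 6 hr; FP endpoint.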
Tau fluor counter – counter-screen for tau fibril formation inhibitors. tau K18 P301L Alexa594 fluorescence, heparin fibrillization. Potency, µM (highest dose often 57.7 µM), inactives show at the highest dose activity change, negative = decrease. 280,000 tested, 0.93% active. AID 1463; further: nearly all actives have a fitted effect of over 55% in size
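Human K18 P301L tau (15 uM unlabeled plus 0.24 uM Alexa 594-labeled, final) in 100 mM sodium acetate pH 7 was mixed with compound and 20 uM heparin and incubated 6 hr at 37 C.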
NPSR antagonist – antagonists of human neuropeptide S receptor cAMP signaling. CHO-NPSR cells, cAMP TR-FRET, antagonist mode. Potency, µM (highest dose often 38.3 µM), for the others: at the highest dose activity change, negative = inhibition, actives largely listed as inhibitors. 220,000 tested, 1% active. AID 1461; further: nearly all actives have a fitted effect of over 50% in size
Target sequence (Q6W5P4 whole entry, looked up): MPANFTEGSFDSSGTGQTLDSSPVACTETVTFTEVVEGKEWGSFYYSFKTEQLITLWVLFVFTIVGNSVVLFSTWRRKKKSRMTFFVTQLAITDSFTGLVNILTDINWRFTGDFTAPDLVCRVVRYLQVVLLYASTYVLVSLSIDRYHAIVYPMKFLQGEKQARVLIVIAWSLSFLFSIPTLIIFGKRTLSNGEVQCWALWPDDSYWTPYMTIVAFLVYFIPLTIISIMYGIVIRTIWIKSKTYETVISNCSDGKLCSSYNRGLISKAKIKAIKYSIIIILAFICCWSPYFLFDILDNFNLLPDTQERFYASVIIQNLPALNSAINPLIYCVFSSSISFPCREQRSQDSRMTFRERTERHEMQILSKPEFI
ALDH1A1 inh – blocks purified human ALDH1A1 activity. P00352. Purified ALDH1A1, NADH fluorescence, propionaldehyde substrate. Potency, µM (doses to about 75.3 µM), for the others: at the top dose activity, negative = inhibition, most hits filed as inhibitors. 220,000 tested, 7.3% active. AID 1030; active means well fitted inhibition curve with a large enough effect, not every such curve was filed as active; inconclusive means small, poorly fitted or top-dose-only effect, or another doubt; inactive means no such curve, though single readings can be large or run the other way;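 further: plate controls were no enzyme wells and a reference inhibitor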
HPGD inh – inhibitors of human 15-hydroxyprostaglandin dehydrogenase (HPGD); Potency, µM, inactives show at the highest dose activity change, negative = inhibition, usual class: inhibitors; 150,000 tested, 4.3% active; AID 894; P15428; purified HPGD, NADH fluorescence kinetic, PGE2 substrate; active means well fitted inhibition curve with a large enough effect, not every such curve was filed as active; inconclusive means small, poorly fitted or top-dose-only effect, or another doubt; inactive means no such curve, though single readings can be large or run the other way
Target sequence (P15428 whole entry, looked up): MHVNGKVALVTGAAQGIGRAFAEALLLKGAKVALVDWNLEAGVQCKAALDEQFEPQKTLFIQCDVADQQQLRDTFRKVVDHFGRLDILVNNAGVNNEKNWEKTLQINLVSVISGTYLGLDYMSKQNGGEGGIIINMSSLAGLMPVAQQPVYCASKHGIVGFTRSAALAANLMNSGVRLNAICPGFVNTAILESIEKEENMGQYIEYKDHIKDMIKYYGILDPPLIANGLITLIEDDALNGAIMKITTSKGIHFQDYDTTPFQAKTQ
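20 nM HPGD preincubated 15 min at room temperature with compound in 50 mM Tris-HCl pH 8, 0.01% Tween 20. Started with 1 mM NAD+ and 30 uM prostaglandin E2; NADH fluorescence (360/450 nm) read 5 times over 30-s intervals, last minus first.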
Tau ThT inhib – inhibitors of human tau fibril formation, thioflavin T binding | 270,000 tested, 2.1% active | P10636 | AID 1460 | recombinant tau K18 P301L (four-repeat tau fragment), heparin-induced fibrillization, ThT fluorescence | Potency, µM (titrated, usually from 57.4 µM), without a hit: top-dose activity, negative = inhibition, most hits filed as inhibitors; further: nearly all actives have a fitted effect of over 55% in size
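Heparin-induced (20 uM) aggregation of recombinant human K18 P301L tau, 15 uM unlabeled with 0.24 uM labeled, pH 7 acetate buffer, 6 hr at 37 C with compound. Fibrils quantified by 30 uM ThT fluorescence after 1 hr ambient incubation.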
* marks the source's active call; other numbers are inactive results; u = inconclusive; x = not tested or not shown; [ ] = dose if it differs, or a comment. Unless noted, the call rests on the fitted dose curve; in most records, active means well fitted curve in the direction sought with a large enough effect; inconclusive means small, poorly fitted or top-dose-only effect, or another doubt; inactive means no such curve, though single readings can be large; an effect the other way counts as inactive or inconclusive. Unless noted, on the % scale 0 is the no-effect control and ±100 the full control effect; potency means the concentration at half of the fitted maximal effect.

SMILES	Tau FP inhib	Tau fluor counter	NPSR antagonist	ALDH1A1 inh	HPGD inh	Tau ThT inhib
Cc1ccc(N2C(=O)CC(SCC(=O)Nc3ccc(S(N)(=O)=O)cc3)C2=O)cc1 (stereo not given)	-5.1%	-10.1%	23.9%	14.1µM*	x	u
Clc1cccc(CSC2=NCCCN2)c1	-3.8%	-0.6%	12.2%[46.1 µM]	-3.6%	-14.2%	-2.8%
COc1cccc(C(=O)NCCC2=CCCCC2)c1	-5.3%	-7.8%	-1.6%[46.1 µM]	u	14.1µM*	-11.8%
COC(=O)[C@H](COC(C)(C)C)NC(=O)O[C@@H]1C(=O)c2ccc(OC)cc2O[C@H]1c1cccc(C(F)(F)F)c1	4.8%	-13.4%	x	-2.4%	-7.1%	-5.5%
COc1ccc(NC(=O)c2ccc(NCC3CCCO3)c([N+](=O)[O-])c2)cc1 (stereo not given)	5.8%	-21.6%	-14.4%	u	x	12.6µM*
CNC(=O)c1ccc(OCc2ccccc2)c(OC)c1	-2.7%	0.5%	-6.8%[46.1 µM]	6.6%	-5.4%	2.4%
Cc1ccc(NC(=O)CSc2ccc(-c3ccco3)nn2)cc1	6.2%	-13.2%	14.9%	3.16µM*	x	u
N#Cc1ccccc1CSC1=NCCS1	6.9%	-7.7%	6.4%	u	x	-7.0%
O=C(NCCc1ccc(Cl)cc1)c1c2c(nc3ccccc13)C(=O)N(C1CCCCC1)C2	2.4%	-0.3%	x	x	x	-10.3%
Nc1nc(Cl)cc(NCCO)n1	x	x	x	-1.4%[13.5 µM]	-7.1%	x
CCNC(=S)NNC(=S)NCc1ccccc1	1.3%	4.5%	14.8%	-3.1%	28.2µM*	8.3%
CC[N+](C)(CC)CC(O)COCC1COc2ccccc2O1 (stereo not given)	3.7%	2.3%	11.8%	17.6%	5.2%	-3.3%
C#CCNC(=O)C1=C[C@@H](c2ccccc2)C[C@@H](OCc2ccc(CO)cc2)O1	-1.1%	-10.4%	4.4%	-2.2%	x	-10.9%
O=C1CC(N(CCc2ccccc2)C(=S)Nc2ccccc2)C(=O)N1c1ccc(Br)cc1 (stereo not given)	7.94µM*	u	u	u	-15.5%	u
c1coc(-c2nnc(-c3cccs3)o2)c1	-3.6%	-4.0%	-13.9%[46.1 µM]	u	u	-5.9%
COc1cccc(NC(=O)c2ccc(NC(=O)C(C)(C)C)cc2)c1	7.2%	5.6%	1.8%	9.8%	-5.5%	0.1%
Oc1ccc(-c2csc(-c3ccccc3)n2)cc1O	-1.5%	15.8µM*[quencher]	-4.9%[46.1 µM]	u	28.2µM*	10µM*
Cc1cc(C(=O)N/N=C/C=C/c2ccc([N+](=O)[O-])cc2)n[nH]1	-0.2%	-17.5%	-37.5%	0.2%	x	1.78µM*
COc1ccc(N2C(=O)CSC2c2cccc(OC)c2OC)cc1 (stereo not given)	1.2%	-6.2%	16.9%	-3.8%	-1.9%	-1.8%
C[C@]12CC[C@H]3c4ccc(O)cc4CC[C@@H]3[C@H]1CC[C@@H]2OC(=O)CCc1ccccc1	x	x	x	-1.3%[13.5 µM]	-10.4%	x
COc1cccc(CNc2ccc(S(N)(=O)=O)cc2)c1OC	-6.8%	-6.5%	u	2.7%	-5.5%	-7.1%
CCSc1ccc(-c2ccco2)nn1	-3.4%	-18.0%	16.5%	u	x	u
CCOC(=O)c1ccc(N2C(=O)CC(Nc3ccc(CCO)cc3)C2=O)cc1 (stereo not given)	-8.0%	-2.1%	-21.8%[46.1 µM]	15.8µM*	-23.4%	2.4%
COC(=O)CCN(C1CCCCC1)S(=O)(=O)c1ccc(S(=O)(=O)N2CCCCC2)cc1	-1.4%	-8.5%	-15.0%[46.1 µM]	1.78µM*	-15.0%	-11.2%
COc1ccc(C(=O)CSc2nc(C(C)(C)C)nc3ccccc23)cc1	u	-18.4%	36.9%	14.1µM*	x	-17.4%
SMILES	Tau FP inhib	Tau fluor counter	NPSR antagonist	ALDH1A1 inh	HPGD inh	Tau ThT inhib
O=C1C=CC2=C3c4cc(O)c(O)cc4C[C@]3(O)COC2=C1	u	u	x	4.7%	15.8µM*	15.8µM*
CCn1c2ccccc2c2cc(NC(=O)COc3cccc(C)c3)ccc21	5.2%	-29.7%	x	x	x	u
Cc1oc2ncnc(N3CCOCC3)c2c1C(=O)Nc1ccc(Br)cc1F	1.6%	-6.0%	x	x	x	-1.0%
COc1cccc(CNc2ccc(N3CCCCC3)cc2)c1OC	u	u	u	3.98µM*	-13.5%	14.1µM*
COc1ccc(NC(=O)c2cc3c(Cl)nc4ccccc4c3s2)cc1OC	6.6%	4.47µM*[quencher]	-7.5%	2.5%	-5.1%	u
O=C(c1ccco1)N1CCN(C(c2ccccc2Cl)c2nnnn2Cc2cccs2)CC1 (stereo not given)	-3.8%	-1.9%	u	12.6µM*	-9.9%	-19.2%
O=C(/C=C\Nc1ccc2c(c1)OCO2)c1ccc(Cl)s1	-4.0%	-17.0%	1.9%	-3.5%	x	2.82µM*
COc1cc2c(cc1NC(=O)c1ccc(C)c([N+](=O)[O-])c1)oc1ccccc12	5.1%	-10.1%	-11.5%	11.9%	-3.3%	-12.5%
CCOC(=O)C1CCN(Cc2nc3ccc([N+](=O)[O-])cc3c(=O)n2-c2ccc(OC)cc2OC)CC1	-9.6%	-19.6%	-25.3%	20µM*	x	u
CC(OC(=O)c1cccs1)C(=O)NCc1ccc2c(c1)OCO2 (stereo not given)	4.0%	6.9%	-4.7%[46.1 µM]	3.6%	28.2µM*	0.2%
O=C(N/N=C/C=C/c1ccccc1)c1cccc(Br)c1	-5.0%	-21.3%	-13.8%[46.1 µM]	-10.7%	-9.2%	u
O=C(Cc1ccc(Cl)cc1)Nc1ccccc1Sc1ccccc1	-2.0%	-6.9%	-45.2%	-12.1%	-14.7%	-4.2%
N#Cc1c(NC(=O)c2ccc(Cn3cc(Br)cn3)o2)sc2c1CCCCC2	8.9%	u	u	u	-23.7%	u
CCC(=O)Nc1cc(-c2nn(C)c(=O)c3ccccc23)ccc1N1CCOCC1	3.3%	-4.9%	-11.4%[46.1 µM]	u	-12.1%	4.3%
Cc1ccc(NC(=O)/C(Cl)=C\c2ccccc2)cc1	4.4%	-15.3%	-0.9%[46.1 µM]	3.98µM*	-22.2%	-7.0%
CC1(C)CCCN(C(=O)c2coc(=O)c(Br)c2)C1	4.6%	1.1%	-3.4%[46.1 µM]	u	u	-15.0%
COc1ccc(CNC(=O)CCCNS(=O)(=O)c2cccc3nonc23)cc1	3.2%	-3.7%	-7.7%[46.1 µM]	14.1µM*	-6.1%	-5.0%
Cc1oc(-c2cc(F)ccc2F)nc1CN1CCN(C)C(=O)[C@@H]1C	-4.1%	-0.1%	-13.2%	8.8%	x	-2.9%
Cc1noc(Cn2c(=O)c3ccccc3n(CC(=O)Nc3ccc(F)cc3F)c2=O)n1	2.3%	-2.5%	x	x	x	-0.1%
